Assay results as given in PubChem BioAssay.
Values without a mark were called inactive. The list shows a part of the results. The source made the active and inactive calls. Unless noted, no stated cut-off is given here; in the data, active means inhibition above about 25%; inactive means the rest. Numbered stars: 1 amine (or outer) side, 2 acyl side, 3 side chain; on linkers, the order of the positions; unused ones are H or OH. Bridge positions count the residues as written; N and C are the ends. Square brackets hold non-standard residues; d marks the D form. Peptide text beside a SMILES is read from it. ξ: configuration not given here. X1 = CC[C@H](CCC[C@@H](O)[C@@H](C)C(=O)O[C@H](C)[C@@H](C)C/C=C(C)/C(=C\C(=O)[*:1])OC)O[*:2]; NMeξIle = CC[C@H](C)C(NC)C(=O)O; NMeV = CN[C@H](C(=O)O)C(C)C; NMeS = CN[C@@H](CO)C(=O)O

Legend:
[1] = target: Nuclear receptor coactivator 3 (Homo sapiens) (UniProt Q9Y6Q9); test: NCOA3 GAL4-fusion reporter inhibition – cell-based, luminescence, quadruplicate, confirmation (AID 588792;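 active means mean inhibition over 43.08%, the solvent-only control mean plus 3 SD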;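 further: 0% = DMSO treated cells and 100% = gossypol at 36 µM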); settings: HEK293 GAL4-SRC3 luciferase reporter, at 3.6 µM, stronger effect = higher value
[2] = system: transactivating tegument protein VP16 (Human herpesvirus 1), Gal4-VP16 luciferase reporter; test: repression of VP16-driven luciferase reporter – cell-based, luminescence, high throughput, counter-screen for SRC3 inhibitor project (AID 588794; in the data active means inhibition above about 30%); settings: mammalian cells, at 3.6 µM, stronger effect = higher value
[3] = target: Nuclear receptor coactivator 1 (Homo sapiens) (UniProt Q15788); test: NCOA1 GAL4-fusion reporter inhibition – cell-based, luminescence, quadruplicate, confirmation (AID 588820;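 active means mean inhibition above 46.68%, the untreated control wells mean plus 3 SD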;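 further: 0% = DMSO wells and 100% = gossypol 36 µM treated wells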); settings: HEK293 GAL4-SRC1 luciferase reporter, at 3.6 µM, stronger effect = higher value
[4] = repression of VP16-driven luciferase reporter – cell-based, luminescence, high throughput, counter-screen for SRC1 inhibitor project (AID 588824); settings: cell-based VP16 transactivation luciferase luminescence; at 3.6 µM; stronger effect = higher value
[5] = StAR promoter reporter inhibitors, counter-screen for LRH-1 inverse agonist project, cell-based, luminescence, high throughput (AID 651611; in the data active means inhibition above about 28%); settings: StAR promoter luciferase reporter counterscreen, at 3.6 µM, stronger effect = higher value
[6] = target: Nuclear receptor subfamily 5 group A member 2 (Homo sapiens) (UniProt O00482); test: NR5A2 activity suppression in reporter cells – cell-based, luminescence, confirmation (AID 651613; in the data active means inhibition above about 42%;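 further: HEK293T cells co-transfected with LRH-1 and StAR promoter luciferase reporter; 0% = vehicle wells and 100% = parental cells lacking receptor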); settings: cell-based LRH-1 luciferase reporter, inverse agonism; at 3.6 µM; stronger effect = higher value
[7] = target: Steroidogenic factor 1 (Homo sapiens) (UniProt Q13285); test: inverse agonism at SF1 nuclear receptor – cell-based, luminescence, high throughput, counter-screen for LRH-1 inverse agonist project (AID 651614; in the data active means inhibition above about 44%;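 further: cells cotransfected with StAR promoter reporter and SF1 expression vector; 0% = vehicle on cells with receptor and 100% = vehicle on cells lacking receptor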); settings: cell-based SF1 luciferase reporter, at 3.6 µM, stronger effect = higher value
[8] = compounds suppressing VP16-driven luciferase signal – cell-based, luminescence, high throughput, counter-screen for LRH-1 inverse agonist project (AID 651615; in the data active means inhibition above about 33%); settings: Gal4-VP16 luciferase reporter cells, at 3.6 µM, stronger effect = higher value
[9] = target: Photoreceptor-specific nuclear receptor (Homo sapiens) (UniProt Q9Y5X4); test: retest of NR2E3-NCOR disrupting agonists – cell-based, luminescence, CHO-S two-hybrid, confirmation (AID 624378;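 active means average inhibition above a cutoff equal to the mean inhibition of all tested compounds plus one SD, cut at about 70% in these data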;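 further: 0% = DMSO in NR2E3 cells and 100% = DMSO in cells lacking NR2E3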); settings: CHO-S mammalian two-hybrid NR2E3-NCOR, luciferase luminescence; at 3.98 µM; stronger effect = higher value
[10] = nonselective effects on VP16 transactivation – cell-based, luminescence, CHO-S, high throughput, counter-screen for NR2E3 agonist project, confirmation (AID 624379;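 active means mean inhibition above a cutoff equal to the average over all tested compounds plus one standard deviation, cut at about 70% in these data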;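 further: luciferase from a UAS reporter driven by GAL4-VP16 transactivation; 0% = DMSO with VP16-transfected cells and 100% = DMSO with cells lacking VP16; higher means less reporter light so more repression of VP16 activity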); settings: CHO-S GAL4-VP16 luciferase reporter, at 3.98 µM, stronger effect = higher value
[11] = system: transactivating tegument protein VP16 (Human herpesvirus 1); test: compounds suppressing VP16-driven luciferase signal – cell-based, luminescence, single concentration, counter-screen for SRC2 inhibitor project (AID 652007; in the data active means inhibition above about 36%); settings: cell-based VP16 transactivation luciferase reporter, at 8.9 µM, stronger effect = higher value
[12] = target: Nuclear receptor coactivator 2 (Homo sapiens) (UniProt Q15596); test: inhibition of GAL4-SRC2 driven luciferase expression – cell-based, luminescence, HEK293, triplicate, confirmation (AID 652008;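 active means mean inhibition above 46.5%, the solvent-only control mean plus 3 SD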;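 further: 0% = DMSO-treated cells and 100% = Gossypol at 36 µM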); settings: HEK293 GAL4-SRC2 luciferase reporter, at 8.9 µM, stronger effect = higher value

Sequence of Steroidogenic factor 1 (Homo sapiens) (Q13285 whole entry, looked up, the tested form may be a part): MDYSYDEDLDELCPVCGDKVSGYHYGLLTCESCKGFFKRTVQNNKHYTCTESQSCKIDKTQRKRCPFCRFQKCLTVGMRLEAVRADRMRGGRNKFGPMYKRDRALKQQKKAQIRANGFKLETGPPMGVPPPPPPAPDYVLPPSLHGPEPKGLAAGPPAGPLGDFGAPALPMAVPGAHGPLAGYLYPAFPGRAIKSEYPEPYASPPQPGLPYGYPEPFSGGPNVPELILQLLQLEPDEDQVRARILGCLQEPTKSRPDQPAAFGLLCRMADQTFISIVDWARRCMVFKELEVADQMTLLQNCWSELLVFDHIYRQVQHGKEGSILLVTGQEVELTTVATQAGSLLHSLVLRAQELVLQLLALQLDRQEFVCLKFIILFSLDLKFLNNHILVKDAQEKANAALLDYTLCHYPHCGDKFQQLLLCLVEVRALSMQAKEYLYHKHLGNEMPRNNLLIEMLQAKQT
Sequence of Nuclear receptor coactivator 1 (Homo sapiens) (Q15788 whole entry, looked up, the tested form may be a part): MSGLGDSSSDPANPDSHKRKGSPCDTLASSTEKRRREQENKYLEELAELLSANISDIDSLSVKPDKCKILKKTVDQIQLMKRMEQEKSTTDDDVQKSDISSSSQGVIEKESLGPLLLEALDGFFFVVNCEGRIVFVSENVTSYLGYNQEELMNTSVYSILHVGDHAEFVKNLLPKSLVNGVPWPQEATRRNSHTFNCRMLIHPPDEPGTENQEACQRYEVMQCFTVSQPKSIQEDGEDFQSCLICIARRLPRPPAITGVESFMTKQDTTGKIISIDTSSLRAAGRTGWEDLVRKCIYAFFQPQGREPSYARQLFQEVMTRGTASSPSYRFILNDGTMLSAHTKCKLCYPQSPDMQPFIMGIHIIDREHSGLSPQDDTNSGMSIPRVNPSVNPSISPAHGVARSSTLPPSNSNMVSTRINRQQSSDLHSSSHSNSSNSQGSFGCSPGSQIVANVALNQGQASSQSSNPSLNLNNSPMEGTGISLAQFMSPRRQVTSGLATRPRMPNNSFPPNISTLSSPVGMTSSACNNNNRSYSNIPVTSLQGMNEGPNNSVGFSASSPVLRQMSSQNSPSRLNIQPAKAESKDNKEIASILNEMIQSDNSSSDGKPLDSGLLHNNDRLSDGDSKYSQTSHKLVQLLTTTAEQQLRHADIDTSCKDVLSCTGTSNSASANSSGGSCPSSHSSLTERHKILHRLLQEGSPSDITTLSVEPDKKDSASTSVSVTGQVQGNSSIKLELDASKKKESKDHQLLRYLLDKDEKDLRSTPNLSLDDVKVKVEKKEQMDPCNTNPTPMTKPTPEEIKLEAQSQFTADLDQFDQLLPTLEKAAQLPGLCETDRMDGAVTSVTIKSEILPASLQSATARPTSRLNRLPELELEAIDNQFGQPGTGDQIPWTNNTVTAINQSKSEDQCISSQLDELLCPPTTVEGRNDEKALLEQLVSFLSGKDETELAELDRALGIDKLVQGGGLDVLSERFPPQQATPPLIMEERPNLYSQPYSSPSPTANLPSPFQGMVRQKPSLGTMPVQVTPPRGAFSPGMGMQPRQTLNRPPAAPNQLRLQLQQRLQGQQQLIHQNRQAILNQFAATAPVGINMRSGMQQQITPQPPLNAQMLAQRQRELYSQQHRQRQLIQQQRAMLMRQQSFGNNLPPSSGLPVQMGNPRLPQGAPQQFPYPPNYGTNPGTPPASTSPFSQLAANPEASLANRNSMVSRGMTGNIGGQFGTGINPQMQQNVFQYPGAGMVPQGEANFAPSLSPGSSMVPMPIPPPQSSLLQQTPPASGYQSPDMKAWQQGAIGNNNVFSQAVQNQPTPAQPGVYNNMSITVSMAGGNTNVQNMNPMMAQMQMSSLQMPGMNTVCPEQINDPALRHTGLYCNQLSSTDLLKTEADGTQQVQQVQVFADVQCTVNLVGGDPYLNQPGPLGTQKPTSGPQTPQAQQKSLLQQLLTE
Sequence of Nuclear receptor coactivator 3 (Homo sapiens) (Q9Y6Q9 whole entry, looked up, the tested form may be a part): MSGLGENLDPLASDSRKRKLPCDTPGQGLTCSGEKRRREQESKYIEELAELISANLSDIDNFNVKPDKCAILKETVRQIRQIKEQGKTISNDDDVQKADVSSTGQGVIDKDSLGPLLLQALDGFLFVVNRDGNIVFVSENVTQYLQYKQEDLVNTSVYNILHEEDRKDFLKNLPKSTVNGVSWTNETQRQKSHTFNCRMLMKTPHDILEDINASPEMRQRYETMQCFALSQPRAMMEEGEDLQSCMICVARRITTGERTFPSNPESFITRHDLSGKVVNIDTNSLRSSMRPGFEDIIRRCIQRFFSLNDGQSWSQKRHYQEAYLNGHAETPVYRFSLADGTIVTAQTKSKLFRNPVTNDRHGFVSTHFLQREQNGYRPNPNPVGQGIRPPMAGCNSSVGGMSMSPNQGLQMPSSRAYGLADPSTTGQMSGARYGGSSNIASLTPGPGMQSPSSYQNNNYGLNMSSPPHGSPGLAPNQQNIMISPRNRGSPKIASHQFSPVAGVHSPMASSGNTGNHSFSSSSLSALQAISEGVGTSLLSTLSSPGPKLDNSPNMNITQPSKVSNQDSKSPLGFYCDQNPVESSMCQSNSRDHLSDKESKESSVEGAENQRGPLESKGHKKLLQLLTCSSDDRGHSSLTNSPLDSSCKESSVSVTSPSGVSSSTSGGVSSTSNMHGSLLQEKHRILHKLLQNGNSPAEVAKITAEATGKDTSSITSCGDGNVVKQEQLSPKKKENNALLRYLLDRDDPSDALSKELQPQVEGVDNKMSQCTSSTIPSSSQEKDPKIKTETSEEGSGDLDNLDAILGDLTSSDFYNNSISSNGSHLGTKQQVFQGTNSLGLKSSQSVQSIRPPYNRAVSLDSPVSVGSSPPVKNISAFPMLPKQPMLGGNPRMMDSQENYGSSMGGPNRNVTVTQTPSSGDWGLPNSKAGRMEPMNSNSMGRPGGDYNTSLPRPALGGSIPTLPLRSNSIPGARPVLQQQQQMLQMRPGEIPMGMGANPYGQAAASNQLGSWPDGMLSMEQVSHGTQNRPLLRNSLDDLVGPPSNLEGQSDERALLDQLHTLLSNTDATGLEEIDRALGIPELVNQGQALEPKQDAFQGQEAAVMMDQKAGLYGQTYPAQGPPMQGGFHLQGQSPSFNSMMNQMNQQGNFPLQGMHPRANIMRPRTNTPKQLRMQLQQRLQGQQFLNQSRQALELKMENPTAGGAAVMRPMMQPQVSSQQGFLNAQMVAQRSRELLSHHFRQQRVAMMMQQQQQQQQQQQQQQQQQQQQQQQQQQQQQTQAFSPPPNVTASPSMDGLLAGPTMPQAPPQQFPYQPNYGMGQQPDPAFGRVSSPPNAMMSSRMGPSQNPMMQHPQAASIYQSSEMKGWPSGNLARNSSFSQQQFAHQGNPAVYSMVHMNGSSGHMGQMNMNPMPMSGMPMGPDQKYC
Sequence of Nuclear receptor subfamily 5 group A member 2 (Homo sapiens) (O00482 whole entry, looked up): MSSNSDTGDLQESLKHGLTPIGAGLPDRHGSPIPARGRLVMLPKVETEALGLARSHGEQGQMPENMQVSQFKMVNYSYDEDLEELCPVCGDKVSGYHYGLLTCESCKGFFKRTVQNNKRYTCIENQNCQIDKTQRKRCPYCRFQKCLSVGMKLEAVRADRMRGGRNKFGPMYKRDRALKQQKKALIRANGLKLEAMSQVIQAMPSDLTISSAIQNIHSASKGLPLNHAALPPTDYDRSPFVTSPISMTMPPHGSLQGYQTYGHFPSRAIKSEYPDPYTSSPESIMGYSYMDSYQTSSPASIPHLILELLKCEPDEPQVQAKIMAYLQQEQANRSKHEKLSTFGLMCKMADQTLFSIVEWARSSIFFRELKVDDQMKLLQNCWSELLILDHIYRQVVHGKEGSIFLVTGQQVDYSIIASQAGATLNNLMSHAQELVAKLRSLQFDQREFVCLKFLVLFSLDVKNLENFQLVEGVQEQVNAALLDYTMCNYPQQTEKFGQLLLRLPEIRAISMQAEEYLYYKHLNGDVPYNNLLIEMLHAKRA
Sequence of Photoreceptor-specific nuclear receptor (Homo sapiens) (Q9Y5X4 whole entry, looked up): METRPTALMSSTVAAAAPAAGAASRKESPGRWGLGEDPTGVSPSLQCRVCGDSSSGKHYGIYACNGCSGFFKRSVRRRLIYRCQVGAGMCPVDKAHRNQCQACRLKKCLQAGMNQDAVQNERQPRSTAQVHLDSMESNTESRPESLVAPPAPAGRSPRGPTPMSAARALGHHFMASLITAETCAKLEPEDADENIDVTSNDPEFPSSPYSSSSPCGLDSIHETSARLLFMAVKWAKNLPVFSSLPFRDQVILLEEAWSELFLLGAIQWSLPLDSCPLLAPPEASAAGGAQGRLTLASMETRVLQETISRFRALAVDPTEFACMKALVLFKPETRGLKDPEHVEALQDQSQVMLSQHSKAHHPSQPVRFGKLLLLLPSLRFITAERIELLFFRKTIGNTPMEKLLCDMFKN

CCCC(=O)NC(c1ccccc1Cl)c1ccc2cccnc2c1O (stereo unspecified)
inhibition [1]: 55.3% (active) | inhibition [2]: 47.8% (active) | inhibition [3]: 35.6% | inhibition [4]: 53.4% (active) | inhibition [5]: 82.7% (active) | inhibition [6]: 99.2% (active) | inhibition [7]: 90.3% (active) | inhibition [8]: 83.2% (active)

CCN1/C(=C/c2ccc3ccccc3[n+]2CC)C=Cc2ccccc21
inhibition [1]: 74% (active) | inhibition [2]: 86.2% (active) | inhibition [3]: 55.5% (active) | inhibition [4]: 84.7% (active) | inhibition [5]: 78.7% (active) | inhibition [6]: 110% (active) | inhibition [7]: 93% (active) | inhibition [8]: 89.3% (active)

CCOc1cc(/C=C(/C#N)c2ccc(Cl)cc2)cc(Cl)c1OCC(=O)O
inhibition [1]: 51.4% (active) | inhibition [2]: 45.5% (active) | inhibition [3]: 29.6% | inhibition [4]: 36.9% (active) | inhibition [9]: 62.7% | inhibition [10]: 77.7% (active) | inhibition [11]: 77.6% (active) | inhibition [12]: 91% (active)

O=C(/C=C/c1ccc(O)cc1)c1ccc(NC2=C(N3CCCCC3)C(=O)c3ccccc3C2=O)cc1
inhibition [1]: 33.2% | inhibition [2]: 26.1% | inhibition [3]: 22.5% | inhibition [4]: 36.1% (active) | inhibition [5]: -1.86% | inhibition [6]: 76.3% (active) | inhibition [7]: 17.3% | inhibition [8]: 67.4% (active)

COc1cccc(/C=N/Nc2ccc(C(=O)O)cc2)c1O
inhibition [1]: 68% (active) | inhibition [2]: 63.8% (active) | inhibition [3]: 12.8% | inhibition [4]: 64.4% (active) | inhibition [5]: 68.7% (active) | inhibition [6]: 68.3% (active) | inhibition [7]: 73% (active) | inhibition [8]: 68.7% (active)

Cc1cc(C)nc(NC(N)=NCCc2ccccc2)n1
inhibition [1]: 75.9% (active) | inhibition [2]: 46.3% (active) | inhibition [3]: 51.5% (active) | inhibition [4]: 49.1% (active) | inhibition [5]: 58.4% (active) | inhibition [6]: 109% (active) | inhibition [7]: 88.2% (active) | inhibition [8]: 93.5% (active)

Cc1nc2ccc(NC(=O)c3cccs3)cc2c(=O)n1Cc1ccc(Cl)cc1
inhibition [1]: 4.95% | inhibition [2]: 15.8% | inhibition [3]: -3.3% | inhibition [4]: 23.8% | inhibition [5]: 27.4% | inhibition [6]: 52.7% (active) | inhibition [7]: 55% (active) | inhibition [8]: 40.8% (active)

O=C(Nc1ccc2c(c1)OCCO2)C1CCCC1
inhibition [1]: 15.8% | inhibition [2]: -21.9% | inhibition [3]: -2.87% | inhibition [4]: -33.3% | inhibition [9]: 53.2% | inhibition [10]: 13.8% | inhibition [11]: -46% | inhibition [12]: 51.9% (active)

CC[C@@H]1CCC[C@@H](O)[C@@H](C)C(=O)O[C@H](C)[C@@H](C)C/C=C(C)/C(OC)=C\C(=O)N(C)C([C@@H](C)CC)C(=O)N(C)[C@@H](C(C)C)C(=O)N(C)[C@@H](COC)C(=O)N2CCC[C@H]2C(=O)N(C)[C@@H](C(C)C)C(=O)N2CCC[C@H]2C(=O)O1 (stereo partly specified) ([NMeξIle][NMeV][NMeS](Me)P[NMeV]P; linker N-C via X1)
inhibition [1]: 79.9% (active) | inhibition [2]: 86.5% (active) | inhibition [3]: 57.1% (active) | inhibition [4]: 87.5% (active) | inhibition [5]: 83% (active) | inhibition [6]: 104% (active) | inhibition [7]: 94.8% (active) | inhibition [8]: 93.1% (active)

CC(=NNC(=S)Nc1cccc(Cl)c1)c1ccccn1
inhibition [1]: 71% (active) | inhibition [2]: 66.5% (active) | inhibition [3]: 44.7% | inhibition [4]: 65.1% (active) | inhibition [5]: 76.5% (active) | inhibition [6]: 90.8% (active) | inhibition [7]: 91.1% (active) | inhibition [8]: 75.7% (active)

CN(C)CC1CCC/C(=C\c2ccc(OC(=O)c3ccc(Cl)cc3)cc2)C1=O (stereo unspecified)
inhibition [1]: 50.4% (active) | inhibition [2]: 60.2% (active) | inhibition [3]: 29.9% | inhibition [4]: 58.1% (active) | inhibition [5]: 70.8% (active) | inhibition [6]: 89.9% (active) | inhibition [7]: 76.4% (active) | inhibition [8]: 69.3% (active)

Cc1oc2c(Cl)c(Cl)c(O)c(CN(C)C)c2c1C(=O)c1ccc(Cl)cc1
inhibition [1]: 44.1% (active) | inhibition [2]: 26.1% | inhibition [3]: 44.2% | inhibition [4]: 33.1% (active)

COc1cc(/C=C/C(=O)Nc2ccc(OC)c(S(=O)(=O)N3CCOCC3)c2)ccc1OCC#N
inhibition [1]: 12.1% | inhibition [2]: 32.6% (active) | inhibition [3]: 19.1% | inhibition [4]: 40.3% (active)

COC(=O)c1cc(Cl)cc(Cl)c1OS(=O)(=O)N(C)C
inhibition [1]: -11.6% | inhibition [2]: -46.8% | inhibition [3]: -212% | inhibition [4]: -59.6%

CCN(CC)c1ccc(/C=C/c2ccc3ccc(OC)cc3[n+]2CC)cc1
inhibition [1]: 50.1% (active) | inhibition [2]: 74.8% (active) | inhibition [3]: 42.6% | inhibition [4]: 74.5% (active) | inhibition [5]: 67.8% (active) | inhibition [6]: 96.4% (active) | inhibition [7]: 90.8% (active) | inhibition [8]: 84.1% (active)

NC(=O)c1cc([N+](=O)[O-])ccc1NCc1ccc(O)cc1
inhibition [1]: 25.3% | inhibition [2]: 43.5% (active) | inhibition [3]: 1.01% | inhibition [4]: 30% (active) | inhibition [5]: 48.6% (active) | inhibition [6]: 63.8% (active) | inhibition [7]: 67.8% (active) | inhibition [8]: 66.9% (active)
